{"source": "PubChem BioAssay (EPA / NIEHS)", "note": "Calls of active or inactive are those of the source. Rule for the calls: active = hit-call score of the fitted dose curve at least 0.9, where 1 is the maximum; inactive = score below 0.9.", "data": [{"read-out": "CD69, CD69 (gene 969)", "assay": "BSK_SAg_CD69: BioMAP Diversity Plus: SAg Assay for CD69 Biomarker Activity (AID 2283089);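 for AC50: cell surface CD69 protein quantified by ELISA with fluorescence detection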", "details": "primary human HUVEC with PBMC; actives raise or lower the signal", "summary_of_the_method": "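HUVEC co-cultured with PBMC were dosed with chemical, and CD69 was measured by ELISA with fluorescence read-out 24 h later. Bidirectional curve fitting used DMSO as negative control and activity baseline.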", "values": [{"smiles": "CN(Cc1cnc2nc(N)nc(N)c2n1)c1ccc(C(=O)N[C@@H](CCC(=O)O)C(=O)O)cc1", "outcome": "inactive"}, {"smiles": "Cc1ccc(N=Nc2c(O)ccc3ccccc23)c(C)c1", "outcome": "inactive"}, {"smiles": "CN(CCO)S(=O)(=O)C(F)(F)C(F)(F)C(F)(F)C(F)(F)C(F)(F)C(F)(F)C(F)(F)C(F)(F)F", "outcome": "inactive"}, {"smiles": "O=P(O)(O)CCC(F)(F)C(F)(F)C(F)(F)C(F)(F)C(F)(F)C(F)(F)C(F)(F)C(F)(F)F", "outcome": "inactive"}, {"smiles": "O=C(c1ccccc1)c1ccccc1", "outcome": "inactive"}, {"smiles": "Cc1[nH]nc2c1N=C(c1ccccc1Cl)c1cc([N+](=O)[O-])ccc1N2", "AC50": "3.81 µM (active)"}, {"smiles": "OCC(CO)(CBr)CBr", "outcome": "inactive"}, {"smiles": "O=C1c2ccc(O)c(O)c2C(=O)c2c(O)ccc(O)c21", "outcome": "inactive"}, {"smiles": "COC1=CC(=O)C[C@@H](C)[C@]12Oc1c(Cl)c(OC)cc(OC)c1C2=O", "outcome": "inactive"}, {"smiles": "N=C(N)c1ccc(OCCCCCOc2ccc(C(=N)N)cc2)cc1", "AC50": "1.21 µM (active)"}]}]}
